Assay results: PubChem BioAssay (NCI)
This is part of a sample that, as a whole, favours compounds with a hit. Of some 83,000 tested, about 20% had one in any assay.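 Negative percent growth values reflect cell death: -40 means 40% of the cells present at the start died, and -100 means all died.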 Activity calls are given as the source filed them. Rule for the calls: active = growth percent below 10; inactive = the rest.

These compounds were tested on 786-0 renal (assay: NCI-60 one-dose screen, 48 h (100 = growth as untreated, 0 = no growth, -100 = all killed)). Details: 10 µM unless noted.
`CN(C)c1ccc(-c2cc(-c3ccc(Nc4nc(Nc5ccc(Cl)cc5)nc(Nc5ccc(Cl)cc5)n4)cc3)no2)cc1` was tested, and the growth was 36.9% (inactive). In the case of `CNc1ccc(NC)c2c1C(=O)c1ccccc1C2=O`, the growth was 92.1% (inactive). With `NC(=N\N=C/c1ccccc1[N+](=O)[O-])/C(N)=N\N=C/c1ccccc1[N+](=O)[O-]` the growth was 103% (inactive). In the case of `C#Cc1cccc(NC(=O)c2ccc(NC(=O)CCl)cc2)c1`, the growth was -50.8% [8.25 µM] (active). With `COc1cc(/C=C/C(=O)c2ccc(Nc3nc(Nc4ccc(F)cc4)nc(Nc4ccc(Cl)cc4)n3)cc2)cc(OC)c1OC` the growth was 66.4% (inactive). With `Cc1cc(NCc2cc(Nc3ccnc4cc(Cl)ccc34)ccc2F)nc(Cl)n1` the growth was 50.7% (inactive). For `COc1cc(CCC[P+](c2ccccc2)(c2ccccc2)c2ccccc2)cc2c1OCO2`, the growth was 63.9% (inactive). `CC(=O)C(C)Cc1cc2c(cc1C)C(C)(C)CCC2(C)C` (configuration not stated) was tested, and the growth was 95.2% (inactive). With `CCCCCc1nc2c(c3c1CCCC3)CCCC2` the growth was 85% (inactive).

The compounds below were run on COLO 205 colon in the same assay as above. Details: 10 µM unless noted.
In the case of `CCN(CC)CCCC(C)Nc1c2ccc(Cl)cc2nc2ccc(O)cc12` (configuration not stated), the growth was -16.4% (active). With `Cc1ccc(-c2cc3c(cc2O)C2CCCCC2(N2CCOCC2)O3)cc1` (configuration not stated) the growth was 113% (inactive). `CNC(=O)NCC1OC(n2cnc3c(NC(=O)Nc4ccccc4)ncnc32)C(O[Si](C)(C)C(C)(C)C)C1CC(=O)N(C)OC` (configuration not stated) was tested, and the growth was -100% (active). For `COc1cc(/C=C/C(=O)c2cccc(-n3cc(-c4ccccc4)[nH]c3=O)c2)ccc1O`, the growth was 100% (inactive). `CC(=O)OC1CCC2(C)C(=CC3C4CCC(=O)C4(C)CCC32)C1` (configuration not stated) was tested, and the growth was 94% (inactive). For `O=C(Nc1ccccc1-c1nc2ccccc2c(=O)[nH]1)c1cc2ccccc2[nH]1`, the growth was 103% (inactive). In the case of `CC(=O)OC[C@H]1OC(Sc2sc(C(=O)c3ccc(Br)cc3)c(N)c2-c2nc3ccccc3s2)[C@H](OC(C)=O)[C@@H](OC(C)=O)[C@@H]1OC(C)=O` (some centres not stated), the growth was 85% (inactive). `O=C(COc1ccc(/C=C2\Oc3ccccc3C2=O)cc1)c1ccc(Cl)cc1` was tested, and the growth was 108% (inactive). For `C=CC(=O)Nc1cccc(Oc2nccc(Nc3nnc(C4CC4)s3)n2)c1`, the growth was 107% (inactive). `O=C(NC(CSSCC(NC(=O)c1ccccc1)C(=O)O)C(=O)O)c1ccccc1` (configuration not stated) was tested, and the growth was 114% (inactive). `CC(C)(C)c1ccc(/C=C/C(=O)Nc2ccc(O)cc2)cc1` was tested, and the growth was 73.6% (inactive). In the case of `CCOc1c(C#N)nnc2c(C#N)c(NC(=O)c3ccccc3)nn12`, the growth was 107% (inactive). In the case of `COc1ccc(N=C(c2ccccc2)C2C(=O)c3ccccc3C2=O)cc1`, the growth was 102% (inactive). For `COc1ccc(-c2nc(SCCC(C)C)nc(N/N=C\c3ccccc3O)c2C#N)cc1`, the growth was 96.4% (inactive). With `CN(Cc1cnc2nc(N)nc(N)c2n1)c1ccc(C(=O)N[C@@H](CCc2nn[nH]n2)c2nn[nH]n2)cc1` the growth was 49.3% (inactive). For `C[C@]12CC[C@@H]3c4cc(OC(F)F)c(O)cc4CC[C@H]3[C@@H]1CC[C@@H]2OS(N)(=O)=O`, the growth was 10.7% (inactive). In the case of `C[C@H](NC(=O)[C@@H]1CSSC[C@@H](NC(=O)c2nc3ccccc3cc2O)C(=O)NCC(=O)N1C)c1ccccc1`, the growth was -63.7% (active). In the case of `C=CCOC1=CC(=O)c2ccccc2C1=O`, the growth was 110% (inactive). `O=C(NCCc1ccc(O)c(O)c1)C12CC3CC(CC(C3)C1)C2` was tested, and the growth was 90% (inactive). For `COc1ccc2c(c1)O/C(=C\c1cccc(OCC(=O)Nc3nc4ccccc4s3)c1)C2=O`, the growth was 104% (inactive). With `Cn1c(=O)c2c(nc(Cl)n2CCl)n(C)c1=O` the growth was 60.8% (inactive). With `Cc1cc(C)c2c(-c3nnc(N)s3)cc(=O)oc2c1` the growth was 116% (inactive). In the case of `O=c1[nH][n+](-c2ccc(Cl)cc2)no1`, the growth was 77.9% (inactive). `COC1=CC(=O)C[C@@H](C)[C@]12Oc1c(Cl)c(OC)cc(OC)c1C2=O` was tested, and the growth was 106% (inactive). With `Cc1cc(Cl)nc(NCc2cc(Nc3ccnc4cc(Cl)ccc34)ccc2F)n1` the growth was 75.8% (inactive). `c1ccc2c(c1)nc(CN1CCOCC1)n1cc(N3CCCC3)nc21` was tested, and the growth was 103% (inactive). For `O=Cc1c[nH]c2ccc(-c3csc4ccccc34)cc12`, the growth was 71.6% (inactive). With `N#C/C(=C\c1ccc2c(c1)OCO2)n1nnc2cc(F)c(F)cc21` the growth was 87.4% (inactive). With `N#Cc1c(N2CCNCC2)nc2sc3cc(Cl)c(Cl)cc3n2c1=N` the growth was 132% (inactive). In the case of `CN(C)c1ccc(-c2cc(-c3ccc(Nc4nc(Nc5ccc(Cl)cc5)nc(Nc5ccc(Cl)cc5)n4)cc3)no2)cc1`, the growth was 0.291% (active). For `CNc1ccc(NC)c2c1C(=O)c1ccccc1C2=O`, the growth was 108% (inactive). `NC(=N\N=C/c1ccccc1[N+](=O)[O-])/C(N)=N\N=C/c1ccccc1[N+](=O)[O-]` was tested, and the growth was 109% (inactive). With `C#Cc1cccc(NC(=O)c2ccc(NC(=O)CCl)cc2)c1` the growth was -66.9% [8.25 µM] (active). With `COc1cc(/C=C/C(=O)c2ccc(Nc3nc(Nc4ccc(F)cc4)nc(Nc4ccc(Cl)cc4)n3)cc2)cc(OC)c1OC` the growth was 78.5% (inactive). `Cc1cc(NCc2cc(Nc3ccnc4cc(Cl)ccc34)ccc2F)nc(Cl)n1` was tested, and the growth was 44.2% (inactive). With `COc1cc(CCC[P+](c2ccccc2)(c2ccccc2)c2ccccc2)cc2c1OCO2` the growth was 3.37% (active). For `CC(=O)C(C)Cc1cc2c(cc1C)C(C)(C)CCC2(C)C` (configuration not stated), the growth was 105% (inactive). With `CCCCCc1nc2c(c3c1CCCC3)CCCC2` the growth was 89.4% (inactive).
